# Publication PMC8384837, “Expanding the binding specificity for RNA recognition by a PUF domain”
# Biological target: PUM1 PUF domain R4-NPA (Homo sapiens, UniProt Q14671 828-1176, H972P;Q975A)
# Experiment: yeast three-hybrid, YBZ-1, SC-Leu-His + 0.5 mM 3-AT, 4 days
# Conditions: tags: N-Gal4 AD-HA kept; label: inside an RPR1-promoter hybrid RNA with tandem MS2 sites; ssRNA
# In short: (§1)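 Repeat regions from input (SC-Leu) and selection (SC-Leu-His + 0.5 mM 3-AT) plates were PCR-amplified and Illumina-sequenced after four days of growth. The cells were strain YBZ-1 with a LexA–MS2 coat fusion and a HIS3 reporter, co-expressing Pumilio-1 PUF domain libraries and matching RNA elements from a centromeric plasmid. The interaction score is the log change in variant frequency from input to selection, taken in log2 with a pseudocount of 1 for absent variants.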
# PUM1 PUF domain R4-NPA, sequence (Q14671 828-1176 H972P/Q975A): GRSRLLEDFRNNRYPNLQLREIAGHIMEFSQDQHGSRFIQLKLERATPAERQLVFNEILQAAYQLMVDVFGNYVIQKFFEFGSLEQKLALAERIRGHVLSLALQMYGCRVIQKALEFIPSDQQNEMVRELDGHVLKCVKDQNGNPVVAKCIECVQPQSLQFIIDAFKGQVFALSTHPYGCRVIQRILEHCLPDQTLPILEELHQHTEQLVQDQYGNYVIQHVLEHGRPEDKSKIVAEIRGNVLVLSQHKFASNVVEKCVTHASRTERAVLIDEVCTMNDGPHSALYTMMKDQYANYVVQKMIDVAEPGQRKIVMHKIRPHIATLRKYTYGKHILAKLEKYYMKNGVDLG
row,Sequence,binding signal
1,GGCUAGAACUAGUGGAUCCCCCGGCGCCCGGCGGCUCGAGCCCGGGUAAGUGUAAAUAGUCUGCAUGCCGCCGGGCGCCAUGCCUGCAGGUCGACUCUAGAAAACAUG,1.59 log2 enrichment (interaction score)
2,GGCUAGAACUAGUGGAUCCCCCGGCGCCCGGCGGCUCGAGCCCGGGUAAGUGUAUAUAGUCUGCAUGCCGCCGGGCGCCAUGCCUGCAGGUCGACUCUAGAAAACAUG,4 log2 enrichment (interaction score)
3,GGCUAGAACUAGUGGAUCCCCCGGCGCCCGGCGGCUCGAGCCCGGGUAAGUGUACAUAGUCUGCAUGCCGCCGGGCGCCAUGCCUGCAGGUCGACUCUAGAAAACAUG,0.72 log2 enrichment (interaction score)

# Biological target: PUM1 PUF domain R3-EHG (Homo sapiens, UniProt Q14671 828-1176, C935E;R936H;Q939G)
# Experiment: as above
# Conditions: tags: N-Gal4 AD-HA kept; label: inside an RPR1-promoter hybrid RNA with tandem MS2 sites; ssRNA
# In short: as §1
row,Sequence,binding signal
1,GGCUAGAACUAGUGGAUCCCCCGGCGCCCGGCGGCUCGAGCCCGGGUAAGUGUAAGUAGUCUGCAUGCCGCCGGGCGCCAUGCCUGCAGGUCGACUCUAGAAAACAUG,4.29 log2 enrichment (interaction score)
2,GGCUAGAACUAGUGGAUCCCCCGGCGCCCGGCGGCUCGAGCCCGGGUAAGUGUAAAUAGUCUGCAUGCCGCCGGGCGCCAUGCCUGCAGGUCGACUCUAGAAAACAUG,2.53 log2 enrichment (interaction score)
3,GGCUAGAACUAGUGGAUCCCCCGGCGCCCGGCGGCUCGAGCCCGGGUAAGUGUAAUUAGUCUGCAUGCCGCCGGGCGCCAUGCCUGCAGGUCGACUCUAGAAAACAUG,5.05 log2 enrichment (interaction score)

# Biological target: PUM1 PUF domain R1-RYQ (Homo sapiens, UniProt Q14671 828-1176, S863R;R864Y)
# Experiment: as above
# Conditions: tags: N-Gal4 AD-HA kept; label: inside an RPR1-promoter hybrid RNA with tandem MS2 sites; ssRNA
# In short: as §1
row,Sequence,binding signal
1,GGCUAGAACUAGUGGAUCCCCCGGCGCCCGGCGGCUCGAGCCCGGGUAAGUGUAAAUUGUCUGCAUGCCGCCGGGCGCCAUGCCUGCAGGUCGACUCUAGAAAACAUG,4.14 log2 enrichment (interaction score)
2,GGCUAGAACUAGUGGAUCCCCCGGCGCCCGGCGGCUCGAGCCCGGGUAAGUGUAAAUAGUCUGCAUGCCGCCGGGCGCCAUGCCUGCAGGUCGACUCUAGAAAACAUG,2.21 log2 enrichment (interaction score)
3,GGCUAGAACUAGUGGAUCCCCCGGCGCCCGGCGGCUCGAGCCCGGGUAAGUGUAAAUCGUCUGCAUGCCGCCGGGCGCCAUGCCUGCAGGUCGACUCUAGAAAACAUG,5.27 log2 enrichment (interaction score)

# Biological target: PUM1 PUF domain R4-DWG (Homo sapiens, UniProt Q14671 828-1176, N971D;H972W;Q975G)
# Experiment: as above
# Conditions: tags: N-Gal4 AD-HA kept; label: inside an RPR1-promoter hybrid RNA with tandem MS2 sites; ssRNA
# In short: as §1
row,Sequence,binding signal
1,GGCUAGAACUAGUGGAUCCCCCGGCGCCCGGCGGCUCGAGCCCGGGUAAGUGUAAAUAGUCUGCAUGCCGCCGGGCGCCAUGCCUGCAGGUCGACUCUAGAAAACAUG,5.39 log2 enrichment (interaction score)
2,GGCUAGAACUAGUGGAUCCCCCGGCGCCCGGCGGCUCGAGCCCGGGUAAGUGUAUAUAGUCUGCAUGCCGCCGGGCGCCAUGCCUGCAGGUCGACUCUAGAAAACAUG,4.56 log2 enrichment (interaction score)
3,GGCUAGAACUAGUGGAUCCCCCGGCGCCCGGCGGCUCGAGCCCGGGUAAGUGUACAUAGUCUGCAUGCCGCCGGGCGCCAUGCCUGCAGGUCGACUCUAGAAAACAUG,2.61 log2 enrichment (interaction score)
